Source: PubChem BioAssay
TDP43 rescue – inhibitors of TDP-43 toxicity in yeast; AID 652104; Potency, µM (top dose mostly 46.1 µM), usual class: activators; hit rate 1.8% among 410,000; TDP-43 expressing yeast growth rescue, BacTiter-Glo, 24 h; further: nearly all actives have a fitted effect of over 50% in size
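Yeast cells expressing TDP-43 under galactose induction are exposed to compounds for 24 hr at 30 deg C. BacTiter-Glo luminescence measures growth, so protective compounds score as activators.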
aSyn rescue – rescues yeast growth from alpha-synuclein toxicity; Potency, µM (titrated, usually from 46.1 µM), hits mostly activators; Yeast expressing alpha-synuclein, growth rescue, BacTiter-Glo, 24 h; hit rate 0.14% among 370,000; AID 652106; further: nearly all actives have a fitted effect of over 65% in size
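Galactose-induced alpha-syn yeast (OD600=0.02, raffinose-pregrown) + pinned cpd, 24 hr, 30 deg C; growth by BacTiter-Glo luminescence. Growth restoration scores as activation.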
FUS yeast rescue – FUS proteinopathy suppression in yeast; S. cerevisiae FUS-expressing, growth rescue, OD600, 24 h; Potency, µM (highest dose often 76.6 µM), hits mostly activators; hit rate 0.24% among 390,000; AID 1347120; further: nearly all actives have a fitted effect of over 55% in size
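Galactose (2%) drives FUS expression in yeast precultured in raffinose; seeding density OD 0.005. Test compounds incubated 24hr at 30C and 99% humidity before absorbance at 600 nm was measured.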
Mito fusion yeast – blocks mitochondrial division or promotes mitochondrial fusion; Potency, µM (series often up to 46.1 µM), hits mostly activators; AID 485298; S. cerevisiae fusion-defective mutant growth rescue, CellTiterGlo 48 h; hit rate 0.23% among 320,000; further: nearly all actives have a fitted effect of over 45% in size
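Luminescent cell viability in 1536-well qHTS format served as the measure of rescued growth in ts fusion-mutant S. cerevisiae cultured on non-fermentable YPEG for 48 hours at 37C.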
Abeta rescue – restores growth of yeast expressing A-beta42 peptide | yeast expressing A-beta42, growth rescue, OD600, 48 h; response scale: 0% DMSO, 100% iron-clioquinol control | hit rate 0.063% among 410,000 | Potency, µM (titrated, usually from 46.1 µM), usual class: activators; further: nearly all actives have a fitted effect of over 55% in size
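Yeast growth medium received pinned compounds, then yeast cells expressing toxic A-beta were added; plates incubated at 30 C for 48 hr. Growth read as absorbance at 600 nm, normalized to DMSO and equimolar FeCl3 plus clioquinol controls.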
Numbers stand for hits; 0 = inactive; ? = inconclusive; - = no result given; [ ] = dose if it differs, or a comment. This is a sample that favours compounds with a hit; in the whole collection about 2.2% have one here. The call rests on the fitted dose curve; in most records, active means well fitted curve in the direction sought with a large enough effect; inconclusive means small, poorly fitted or top-dose-only effect, or another doubt; inactive means no such curve, though single readings can be large; an effect the other way counts as inactive or inconclusive.

SMILES	TDP43 rescue	aSyn rescue	FUS yeast rescue	Mito fusion yeast	Abeta rescue
CCCCC(=O)NNC(=S)NC(=O)c1ccc(C)cc1	0	3.5µM	0	0	0
O=c1cc2c(nn1Cc1ccccc1Cl)-c1ccccc1CC2	0	0	0	20µM	0
COCCCN1C(=O)c2[nH]nc(-c3cc(C)cc(C)c3O)c2C1c1ccc(O)c(OC)c1 (stereo unspecified)	0	0	40µM	0	0
COc1ccc(OC)c(NC(=O)CCc2c(C)nc3c(-c4ccccc4)c(C)nn3c2C)c1	20µM	-	?	-	0
COc1cc(C(=O)ONC(=O)c2ccc(OC(F)F)cc2)cc(OC)c1OC	8.9µM	0	0	0	?
COc1ccc(CCNC(=O)Cc2c(C)c3cc4c(C(C)(C)C)coc4c(C)c3oc2=O)cc1OC	0	-	0	-	0
Cc1ccc2c(CN3CCN(C(=O)c4ccc(Br)cc4)CC3)cc(=O)oc2c1	?	-	0	-	0
CC(C)c1cnc2c(c1SCC(=O)NCc1ccccc1)c(=O)n(C)c(=O)n2C	0	-	0	-	0
Cc1cccc(Nc2nc(N)c([N+](=O)[O-])c(N3CCC(C)CC3)n2)c1	25µM	0	0	0	0
CN(CC1COc2ccccc2O1)C(=O)CSc1ncnc2sccc12 (stereo unspecified)	18µM	0[1.84 µM]	?	0	0
CCS(=O)(=O)n1nc(-c2ccc(Cl)cc2)nc1SC	16µM	0	0	0	0
O=Cc1c(Sc2ccccc2)nc2ccccn2c1=O	13µM	0	0	0	0
CCc1ccc(C2NC(=S)NC3=C2C(=O)N(c2ccccc2OC)C(c2ccc(CC)cc2)N3)cc1 (stereo unspecified)	0	0	?	0	0
CCOC(=O)c1cnc(NCc2ccccc2OC)c2ccccc12	?	-	0	-	0
NNc1nc(-c2ccccc2Cl)c2cc(Br)ccc2n1	16µM	0	0	0	0
CC(C)=CC(=O)O[C@@H]1Cc2cc3ccc(=O)oc3cc2OC1(C)C	14µM	0	0	0	0
Cc1oc2c(c(C)cc3oc(=O)c(CC(=O)NCc4ccc(F)cc4)c(C)c32)c1C	0	-	0	-	0
CCSc1nc(-c2ccc(OC)cc2)ccc1C#N	16µM	0	0	0	0
O=C(NC(=S)Nc1cccc([N+](=O)[O-])c1)C1CCCC1	13µM	0	0	0	?
CC(C)Cc1ccc(C(C)C(=O)Nc2cccnc2)cc1 (stereo unspecified)	0	?	0	0	0
CCCCCCCCN1C(=O)[C@@H](CC(=O)N2CCN(C(=O)C3CC3)CC2)C[C@@]2(C(=O)OC)C1=C[C@H](C(C)C)O[C@@H]2C1CC1	-	-	28.2µM	-	-
Nc1ccc(C#Cc2ccc3c(=O)c4ccccc4oc3c2)cc1	35µM	0	0	0	0
COc1ccccc1CNS(=O)(=O)c1cnc(N)nc1	0	-	0	-	0
Fc1ccccc1-n1cc(-c2ccccc2)[nH]c1=S	13µM	0	0	0	?
CCOc1ccc(CN(C(=O)c2cc(=O)c3cc(Cl)ccc3o2)C2CCS(=O)(=O)C2)cc1 (stereo unspecified)	0	-	32µM	-	0
SMILES	TDP43 rescue	aSyn rescue	FUS yeast rescue	Mito fusion yeast	Abeta rescue
O=C(Oc1cccc(NC(=O)c2ccccc2Cl)c1)c1ccc([N+](=O)[O-])cc1	13µM	0	0	0	0
Cc1noc(C)c1COC(=O)Cc1ccc(Cl)c(Cl)c1	10µM	0	0	0	0
COc1c(Cl)cc(C(=O)O)cc1Cl	35µM	0	0	-	0
Cc1cccc(NC(=O)C2C(c3ccccc3)C2(Cl)Cl)c1 (stereo unspecified)	22µM	0	0	?	0
CCCn1nc(C(=O)Nc2nc(-c3ccccn3)cs2)c2ccccc2c1=O	?	0[1.84 µM]	0	0	10µM
Clc1ccc(Cl)c2sc(N3CCOCC3)nc12	0	0	0	-	0
Cc1ccc(C2=NC(c3ccccc3)=Nc3ccc(Cl)cc3N2)cc1	0	-	0	-	0
O=C(c1ccc2c(c1)OCO2)N1CCN(S(=O)(=O)c2ccc(Br)cc2Cl)CC1	17.8µM	0	0	0	0
O=C(OCc1ccccc1)N1CCN(/[N+]([O-])=N/Oc2ccc([N+](=O)[O-])cc2[N+](=O)[O-])CC1	-	0	-	-	-
O=C(NCC(c1ccccc1)c1ccccc1)[C@H](Cc1c[nH]c2ccccc12)NC1(C(=O)NC2CCCCC2)CCCC1	-	-	0	-	-
O=C(Cn1c(=O)n(Cc2ccco2)c(=O)c2ccccc21)Nc1ccc(Cl)cc1Cl	0	-	0	-	0
Cc1cccc(N=Nc2c(C)nn(-c3ccccc3)c2N)c1C	20µM	0	-	0	0
CC(C)(C)SCCNC(=O)CN(c1ccc(F)cc1)S(C)(=O)=O	0	0	0	6.3µM	0
O=C(O)c1ccc(Nc2ccc(Cl)c(Cl)c2)c([N+](=O)[O-])c1	0	0	0	14µM	0
CCCN1CNc2c(c(=O)[nH]c(=S)n2CCC(C)C)C1	-	0	-	-	-
CCC(C)Sc1ccc([C@@H]2[C@@H]3C(=O)N(C)C(=O)[C@@H]3[C@]3(C(=O)OC)CCCCN23)cc1OC (stereo partly specified)	?	0	0	0	0
CCn1nc(C(=O)Nc2nc(-c3ccccn3)cs2)c2ccccc2c1=O	?	0	0	0	0
COc1ccc(NC(=O)CCc2c(C)nc3c(-c4ccc(F)cc4)c(C)nn3c2C)c(OC)c1	0	-	0	-	0
Cc1nc2c(-c3ccccc3)c(C)nn2c(C)c1CCC(=O)N1CCN(c2ccccc2)CC1	12.6µM	-	0	-	0
COc1cc2c(NC3CCN(C(C)C)CC3)nc(N3CCCN(C)CC3)nc2cc1OCCOCCN1CCCC1	-	0	-	-	-
Cc1ccc(Cc2c(-c3ccc(Br)cc3)nc3ccc(Cl)cn23)cc1	0	0	0	-	0
CCOc1ccc(NS(=O)(=O)c2ccc(-c3cnc(C4CC4)o3)cc2)cc1	35µM	?	?	0	-
CCCCCCCCn1cc(C(C)=O)c(=O)[nH]c1=O	12.6µM	0	0	0	0
O=C(CSC1=NS(=O)(=O)c2ccccc21)Nc1ccccc1	35.5µM	?	0	0	0
O=C1C2=C(NC(=S)NC2c2ccc(Cl)cc2)NC(c2ccc(Cl)cc2)N1c1ccc(Cl)cc1 (stereo unspecified)	?	0	28µM	0	0
SMILES	TDP43 rescue	aSyn rescue	FUS yeast rescue	Mito fusion yeast	Abeta rescue
Cc1ccc2c(c1)-c1onc(C(=O)N(C)c3cccc(C(F)(F)F)c3)c1CO2	0	0	0	-	0
Cc1nc(C)c(-c2ccc(SCc3ccc(Cl)cc3)nn2)s1	?	0	?	?	0
C/C(=N\NC(=O)COc1ccccc1-c1ccccc1)c1ccccn1	?	17.8µM	0	?	0
CSc1ccccc1OCc1cc(C(=O)NCc2cnc(C)cn2)no1	11.2µM	0	0	0	0
Cc1cc(C)c(C(=O)N2CCCC(Nc3ccc(F)cc3)C2)o1 (stereo unspecified)	0	0	0	?	0
Cc1ccc(CCNC(=O)c2ccc(CSCc3ccccc3C)o2)cc1	0	-	0	-	0
O=[N+]([O-])c1cc([N+](=O)[O-])c2c(=Nc3ccccc3)n(-c3ccccc3)n(O)c2c1	12.6µM	0	0	0	0
CCOc1ccc(NC(=O)C2CCN(C(=O)N3CC(C)Oc4ccc(Cl)cc43)CC2)cc1 (stereo unspecified)	0	-	0	-	0
Nc1nc(=S)c2n[nH]nc2[nH]1	-	0	-	-	-
CC(=O)c1ccc(NC(=O)C2CCN(S(=O)(=O)c3ccc4c(c3)CCCN4C(=O)C3CCC3)CC2)cc1	0	-	0	-	0
